# Measurements reported in the supplement of paper PMC8728848.
# About 410 targets per protein were measured; listed, in parts, are those with the strongest signals and a random draw of the rest.
# B1: Epa1-NP (Candida glabrata), Q6VBJ0 (protein)
# chain: MILNPALFLNKCVCIYTTLILLLLTNGGYATSSNDISLASKDPTTFPLGCSPDITTPKKGLSMELYSYDFRKKGSYPCWDAAYLDPNYPRTGYKSHRLLAKVDGVTGNINFYYHATKGCTPQLGHLPASYNYPKPLTMTNFTMLLYGYFRPKVTGFHTFTISADDLLFVNFGAGNAFDCCRRDSSADHFGNYQAYAIWGSKTAKDELTVHLDAGVYYPIRLFYNNREYDGALSFTFKTESNENTVSDFSEYFFSLDDTEEGCPGLISYDSSCASVKTSKIIGIDYHTETPNENLVPITKTIYHLGIPCTGTTTTPLCGSGFYDPLANKCVTINTSSTSSVTKTTSHTTSKEVSFHSSISSQKTLIPKSIPSPYGPIKSQSIPTEMETSSEISSSEYAFSDVISTPSHSPYTKKHSSLNSSSYTSTVIHSLTSYSISQGIFSTSLSEQNITSKSSTDKFSTATSMSNNITQSSIIISQFSTNNENYTTTSMHTSSDKISTETLNNSISTTTSILFSNSSTILKNNTTIISSDKDTHYHPVNPTIVCSTNKTEIICASITQPSISNSNNHWSSSVLKFNSTTVRSTLPSSAGSNETSINVPFSSSTESNTSTSSTSTSNSKMVRSTLPSSAGSNETSISVPFSSSTESNTSTSSTSTSNSKMVRSTLPSSAGSNETSINVPFSSSTESNTSTSSTSTSNSKTVRSTPFSSAGIIMTSLSQRNNKSASSYASSNSKCYNTADSCRKVHSTPSYLLTSSYTSEGVDYDCSLVSTKLKINDTNCVNNKHTTKSCLKTSVTTTIPTLEIKTARKSSSNTIGLHSYPTSSPNKSISSAPIIGYISSFKTIKTASPSYQTSDLTTITTITSLNNPGSTAVENTHESNDKSRKTSSNDISSKHSVIKETKDAVESSNKSHQTNTLKCSSIIIASSSHNSYESLGGTTLTLTLSKVYSPQNNDTLPFLEISEVNPSRTVLPESSKMMQYLTSTEERNKTARNTIATNIVSISTFHFEGEGNAIRMGYTQLLLMLIGIIVMNIGT
# What was measured:
# Experiment in all cases: glycan array binding signal (z-score within array); higher = stronger binding
# Conditions in all cases: glycan notation: IUPAC condensed, linker removed
# [1] = molecular target: Gal3S(b1-3)[Fuc(a1-4)]GlcNAc
# How it was run: (§1)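 The binding signal is a Z-score computed within each array. Data were drawn from 3228 arrays in the Consortium for Functional Glycomics database, restricted to those with a known protein sequence. Scores were averaged over arrays of the same protein sequence at different concentrations or buffers, and over linkers, and negative values can be taken as non-binding.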
# [2] = molecular target: GalNAc(a1-3)Fuc(a1-2)Gal(b1-4)GlcNAc(b1-3)[GalNAc(a1-3)Fuc(a1-2)Gal(b1-4)GlcNAc(b1-6)]GalNAc
# How it was run: as §1
# [3] = molecular target: GalNAc(a1-3)GalNAc
# How it was run: as §1
# [4] = molecular target: GalNAc(b1-3)Gal(a1-4)Gal(b1-4)GlcNAc
# How it was run: as §1
# [5] = molecular target: GalNAc(b1-3)GalNAc
# How it was run: as §1
# [6] = molecular target: GalNAc(b1-4)Gal(b1-4)Glc
# How it was run: as §1
# [7] = molecular target: GalNAc(b1-4)GlcNAc(b1-3)GalNAc(b1-4)GlcNAc
# How it was run: as §1
# [8] = molecular target: GalNAc3S(b1-4)GlcNAc3S
# How it was run: as §1
# [9] = molecular target: Glc(a1-6)Glc(a1-6)Glc
# How it was run: as §1
# [10] = molecular target: GlcNAc(a1-3)Gal(b1-4)GlcNAc
# How it was run: as §1
# [11] = molecular target: GlcNAc(a1-4)Gal(b1-4)GlcNAc(b1-3)Gal(b1-4)GlcNAc
# How it was run: as §1
# [12] = molecular target: GlcNAc(b1-2)[GlcNAc(b1-4)]Man(a1-3)[GlcNAc(b1-4)][GlcNAc(b1-2)[GlcNAc(b1-6)]Man(a1-6)]Man(b1-4)GlcNAc(b1-4)[Fuc(a1-6)]GlcNAc
# How it was run: as §1
# [13] = molecular target: GlcNAc(b1-3)Gal(b1-4)GlcNAc(b1-3)Gal(b1-4)GlcNAc(b1-2)[GlcNAc(b1-3)Gal(b1-4)GlcNAc(b1-3)Gal(b1-4)GlcNAc(b1-6)]Man(a1-6)[GlcNAc(b1-3)Gal(b1-4)GlcNAc(b1-3)Gal(b1-4)GlcNAc(b1-2)Man(a1-3)]Man(b1-4)GlcNAc(b1-4)[Fuc(a1-6)]GlcNAc
# How it was run: as §1
# [14] = molecular target: GlcNAc(b1-3)Gal(b1-4)GlcNAc(b1-3)GalNAc
# How it was run: as §1
# [15] = molecular target: GlcNAc(b1-3)[GlcNAc(b1-6)]GalNAc
# How it was run: as §1
# [16] = molecular target: GlcNAc(b1-4)GlcNAc(b1-4)GlcNAc(b1-4)GlcNAc(b1-4)GlcNAc(b1-4)GlcNAc
# How it was run: as §1
# [17] = molecular target: Man(a1-3)[Man(a1-6)]Man(b1-4)GlcNAc(b1-4)GlcNAc
# How it was run: as §1
# [18] = molecular target: Neu5Ac(a2-3)Gal(b1-4)GlcNAc(b1-2)[Neu5Ac(a2-3)Gal(b1-4)GlcNAc(b1-4)]Man(a1-3)[GlcNAc(b1-4)][Neu5Ac(a2-3)Gal(b1-4)GlcNAc(b1-4)Man(a1-6)]Man(b1-4)GlcNAc(b1-4)GlcNAc
# How it was run: as §1
# [19] = molecular target: Neu5Ac(a2-3)Gal(b1-4)GlcNAc(b1-3)Gal(b1-4)GlcNAc(b1-3)GalNAc
# How it was run: as §1
# [20] = molecular target: Neu5Ac(a2-3)GalNAc(b1-4)GlcNAc
# How it was run: as §1
# [21] = molecular target: Neu5Ac(a2-6)Gal
# How it was run: as §1
# [22] = molecular target: Neu5Ac(a2-6)Gal(b1-4)GlcNAc(b1-2)Man(a1-3)[GlcNAc(b1-2)Man(b1-4)GlcNAc(b1-2)Man(a1-6)]Man(b1-4)GlcNAc(b1-4)GlcNAc
# How it was run: as §1
# [23] = molecular target: Neu5Ac(a2-6)Gal(b1-4)GlcNAc6S
# How it was run: as §1
# [24] = molecular target: Neu5Ac(a2-6)GlcNAc(b1-4)GlcNAc
# How it was run: as §1
# [25] = molecular target: Neu5Gc(a2-3)Gal(b1-3)GlcNAc
# How it was run: as §1
# [26] = molecular target: Neu5Gc(a2-3)Gal(b1-4)Glc
# How it was run: as §1
# [27] = molecular target: Neu5Gc(a2-8)Neu5Ac(a2-3)Gal(b1-4)GlcNAc
# How it was run: as §1
# [28] = molecular target: Neu5Gc(a2-8)Neu5Gc(a2-3)Gal(b1-4)GlcNAc
# How it was run: as §1
binder,measurement,setting,value
B1,glycan array binding signal (z-score),[1],-0.293
same,glycan array binding signal (z-score),[2],-0.254
same,glycan array binding signal (z-score),[3],-0.306
same,glycan array binding signal (z-score),[4],-0.325
same,glycan array binding signal (z-score),[5],-0.293
same,glycan array binding signal (z-score),[6],-0.286
same,glycan array binding signal (z-score),[7],-0.291
same,glycan array binding signal (z-score),[8],-0.283
same,glycan array binding signal (z-score),[9],-0.338
same,glycan array binding signal (z-score),[10],-0.317
same,glycan array binding signal (z-score),[11],-0.217
same,glycan array binding signal (z-score),[12],-0.285
same,glycan array binding signal (z-score),[13],-0.27
same,glycan array binding signal (z-score),[14],-0.287
same,glycan array binding signal (z-score),[15],-0.284
same,glycan array binding signal (z-score),[16],-0.319
same,glycan array binding signal (z-score),[17],-0.374
same,glycan array binding signal (z-score),[18],-0.295
same,glycan array binding signal (z-score),[19],-0.291
same,glycan array binding signal (z-score),[20],-0.338
same,glycan array binding signal (z-score),[21],-0.276
same,glycan array binding signal (z-score),[22],-0.296
same,glycan array binding signal (z-score),[23],-0.31
same,glycan array binding signal (z-score),[24],-0.281
same,glycan array binding signal (z-score),[25],-0.348
same,glycan array binding signal (z-score),[26],-0.308
same,glycan array binding signal (z-score),[27],-0.286
same,glycan array binding signal (z-score),[28],-0.286
